Hit rate of the full screen: of about 5,500 compounds, about 2,000 (36%) were called active. Not shown: some 18% with an inconclusive outcome. No stated cut-off is given here; in the data, active means normalized growth mostly below about 0.91 (no sharp cut-off); inconclusive means no clear call, values can overlap the other calls; inactive means mostly above about 0.92. Some of the results follow.
Assay: chemical genetic growth profiling, strain panel (AID 1159580);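 further: tested at 20 µM; growth read once vehicle control cultures reached saturation at 30 °C; 1 = growth at the plate median or of vehicle wells; lower values mean less growth of the strain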
Conditions: growth OD

Measured: normalized growth

CC(C)C1CCC(C(=O)N[C@@H](Cc2ccccc2)C(=O)O)CC1 (some centres not stated)
inactive: S. cerevisiae deletion strains, locus YJR075W, strain HOC1, active compounds read low 0.992 | S. cerevisiae deletion strains, locus YKL009W, strain mrt4, active compounds read low 0.963 | S. cerevisiae deletion strains, locus YKL068W, active compounds read low 1 | S. cerevisiae deletion strains, locus YKL085W, strain MDH1 (second series), active compounds read low 1 | S. cerevisiae deletion strains, locus YKL085W, strain MDH1, active compounds read low 1 | S. cerevisiae deletion strains, locus YKL160W, strain elf1, active compounds read low 0.971 | S. cerevisiae deletion strains, locus YKL190W, strain CNB1, active compounds read low 0.976 | S. cerevisiae deletion strains, locus YKR001C, strain vps1, active compounds read low 1.04 | S. cerevisiae deletion strains, locus YKR026C, strain gcn3, active compounds read low 0.974 | S. cerevisiae deletion strains, locus YKR091W, strain srl3, active compounds read low 0.978 | S. cerevisiae deletion strains, locus YLL001W, strain dnm1, active compounds read low 0.957 | S. cerevisiae deletion strains, locus YLL026W, active compounds read low 0.981 | S. cerevisiae deletion strains, locus YLL041C, strain sdh2, active compounds read low 0.961 | S. cerevisiae deletion strains, locus YLR027C, strain aat2, active compounds read low 0.985 | S. cerevisiae deletion strains, locus YLR039C, strain RIC1, active compounds read low 0.969 | S. cerevisiae deletion strains, locus YLR058C, strain SHM2, active compounds read low 1 | S. cerevisiae deletion strains, locus YLR102C, strain apc9, active compounds read low 0.999 | S. cerevisiae deletion strains, locus YLR113W, strain HOG1, active compounds read low 1.02 | S. cerevisiae deletion strains, locus YLR221C, strain rsa3, active compounds read low 0.987 | S. cerevisiae deletion strains, locus YLR258W, strain gsy2, active compounds read low 0.987 | S. cerevisiae deletion strains, locus YLR262C, strain YPT6 (second series), active compounds read low 0.955 | S. cerevisiae deletion strains, locus YLR262C, strain YPT6, active compounds read low 0.964 | S. cerevisiae deletion strains, locus YLR268W, strain sec22, active compounds read low 1.01 | S. cerevisiae deletion strains, locus YLR320W, strain mms22, active compounds read low 0.979 | S. cerevisiae deletion strains, locus YLR330W, strain CHS5, active compounds read low 1 | S. cerevisiae deletion strains, locus YLR342W, strain FKS1 (second series), active compounds read low 0.965 | S. cerevisiae deletion strains, locus YLR342W, strain FKS1, active compounds read low 0.979 | S. cerevisiae deletion strains, locus YLR357W, strain rsc2, active compounds read low 0.971 | S. cerevisiae deletion strains, locus YLR370C, strain arc18, active compounds read low 0.959 | S. cerevisiae deletion strains, locus YLR371W, strain rom2, active compounds read low 1.01 | S. cerevisiae deletion strains, locus YLR384C, strain iki3, active compounds read low 0.965 | S. cerevisiae deletion strains, locus YLR418C, strain cdc73, active compounds read low 1.05 | S. cerevisiae deletion strains, locus YML016C, strain PPZ1, active compounds read low 1 | S. cerevisiae deletion strains, locus YML032C, strain rad52, active compounds read low 1.02 | S. cerevisiae deletion strains, locus YML120C, strain ndi1, active compounds read low 0.97 | S. cerevisiae deletion strains, locus YML124C, strain tub3, active compounds read low 1.02 | S. cerevisiae deletion strains, locus YMR058W, strain fet3, active compounds read low 0.98 | S. cerevisiae deletion strains, locus YMR078C, strain ctf18, active compounds read low 1.02 | S. cerevisiae deletion strains, locus YMR125W, strain sto1, active compounds read low 0.966 | S. cerevisiae deletion strains, locus YMR129W, active compounds read low 0.977 | S. cerevisiae deletion strains, locus YMR205C, strain PFK2, active compounds read low 0.967 | S. cerevisiae deletion strains, locus YMR223W, strain ubp8, active compounds read low 1.02 | S. cerevisiae deletion strains, locus YMR231W, strain pep5, active compounds read low 0.971 | S. cerevisiae deletion strains, locus YMR263W, strain SAP30, active compounds read low 0.974 | S. cerevisiae deletion strains, locus YMR307W, strain GAS1, active compounds read low 0.998 | S. cerevisiae deletion strains, locus YNL067W, strain RPL9B, active compounds read low 0.999 | S. cerevisiae deletion strains, locus YNL071W, strain lat1, active compounds read low 0.979 | S. cerevisiae deletion strains, locus YNL128W, strain TEP1, active compounds read low 0.971 | S. cerevisiae deletion strains, locus YNL153C, strain GIM3, active compounds read low 1 | S. cerevisiae deletion strains, locus YNL183C, strain NPR1, active compounds read low 0.955 | S. cerevisiae deletion strains, locus YNL209W, strain ssb2, active compounds read low 0.963 | S. cerevisiae deletion strains, locus YNL233W, strain BNI4, active compounds read low 1.01 | S. cerevisiae deletion strains, locus YNL248C, strain rpa49, active compounds read low 0.976 | S. cerevisiae deletion strains, locus YNL250W, strain rad50, active compounds read low 1.01 | S. cerevisiae deletion strains, locus YNL271C, strain bni1, active compounds read low 1.01 | S. cerevisiae deletion strains, locus YNL298W, strain CLA4, active compounds read low 1.01 | S. cerevisiae deletion strains, locus YNL307C, strain MCK1, active compounds read low 1.03 | S. cerevisiae deletion strains, locus YNL322C, strain KRE1 (second series), active compounds read low 0.992 | S. cerevisiae deletion strains, locus YNL322C, strain KRE1, active compounds read low 0.998 | S. cerevisiae deletion strains, locus YNR049C, strain mso1, active compounds read low 0.975 | S. cerevisiae deletion strains, locus YNR052C, strain pop2, active compounds read low 1.01 | S. cerevisiae deletion strains, locus YOL006C, strain TOP1, active compounds read low 1.03 | S. cerevisiae deletion strains, locus YOL012C, strain htz1 1.07 | S. cerevisiae deletion strains, locus YOL147C, strain pex11, active compounds read low 1.02 | S. cerevisiae deletion strains, locus YOR001W, strain rrp6, active compounds read low 0.967 | S. cerevisiae deletion strains, locus YOR061W, strain CKA2, active compounds read low 1 | S. cerevisiae deletion strains, locus YOR069W, strain VPS5, active compounds read low 0.994 | S. cerevisiae deletion strains, locus YOR070C, strain gyp1, active compounds read low 0.974 | S. cerevisiae deletion strains, locus YOR080W, strain dia2, active compounds read low 0.977 | S. cerevisiae deletion strains, locus YOR083W, strain WHI5, active compounds read low 0.984 | S. cerevisiae deletion strains, locus YOR106W, strain vam3, active compounds read low 0.981 | S. cerevisiae deletion strains, locus YOR136W, strain idh2, active compounds read low 1.02 | S. cerevisiae deletion strains, locus YOR144C, strain elg1, active compounds read low 1.01 | S. cerevisiae deletion strains, locus YOR184W, strain ser1, active compounds read low 1 | S. cerevisiae deletion strains, locus YOR231W, strain MKK1, active compounds read low 0.966 | S. cerevisiae deletion strains, locus YOR265W, strain rbl2, active compounds read low 0.975 | S. cerevisiae deletion strains, locus YOR270C, strain vph1, active compounds read low 0.949 | S. cerevisiae deletion strains, locus YOR290C, strain snf2, active compounds read low 0.962 | S. cerevisiae deletion strains, locus YOR316C, strain cot1, active compounds read low 1 | S. cerevisiae deletion strains, locus YPL051W, strain arl3, active compounds read low 0.976 | S. cerevisiae deletion strains, locus YPL055C, strain LGE1, active compounds read low 0.996 | S. cerevisiae deletion strains, locus YPL078C, strain atp4, active compounds read low 0.974 | S. cerevisiae deletion strains, locus YPL106C, strain sse1, active compounds read low 0.96 | S. cerevisiae deletion strains, locus YPL240C, strain hsp82, active compounds read low 0.981 | S. cerevisiae deletion strains, locus YPL241C, strain CIN2, active compounds read low 0.983 | S. cerevisiae deletion strains, locus YPL256C, strain CLN2, active compounds read low 0.982 | S. cerevisiae deletion strains, locus YPR119W, strain clb2, active compounds read low 1.01 | S. cerevisiae deletion strains, locus YPR141C, strain kar3, active compounds read low 1.02 | S. cerevisiae deletion strains, locus YPR163C, strain tif3, active compounds read low 1.02 | S. cerevisiae deletion strains, locus YPR167C, strain met16, active compounds read low 1.01 | S. cerevisiae deletion strains, strain wtn01, active compounds read low 1 | S. cerevisiae strains, strain wild type, active compounds read low 0.986

Source: PubChem BioAssay AID1159580 (chemical genetic matrix, 2015)
